# From PubChem BioAssay (EPA / NIEHS)
# Results filed as inconclusive are left out. The source made the active and inactive calls. The calls were made as follows: active = hit-call score of the fitted dose curve at least 0.9, where 1 is the maximum; inconclusive = response in the unintended direction; inactive = score below 0.9.
# Key:
# [1] = biological target: human Thromboxane A2 Receptor (TXA2), TBXA2R (gene 6915) (UniProt P21731); assay: NVS_GPCR_hTXA2: NovaScreen (NVS) G Protein-Coupled Receptor Assay for human Thromboxane A2 Receptor (TXA2) (AID 2283282);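 also: actives reduce bound radioligand signal relative to DMSO baseline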
# Outline: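 Biochem binding, human platelets, cell-free; competitive radioligand displacement; 1 h; filter radiodetection. 25 uM duplicate primary, conc. series secondary; DMSO neg. ctrl.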
# [2] = biological target: human Opioid Receptor Mu (Opiate Mu), OPRM1 (gene 4988) (UniProt P35372); assay: NVS_GPCR_hOpiate_mu: NovaScreen (NVS) G Protein-Coupled Receptor Assay for human Opioid Receptor Mu (Opiate Mu) (AID 2283290);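 also: hits lower bound tracer signal versus DMSO meaning displacement of the ligand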
# Outline: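 Here, radioligand binding to CHO-extracted receptor was measured after 2.5 h using filter-based scintillation detection. Initial single-concentration screening used 25 uM in duplicate with plate controls; confirmed actives went to concentration-response testing.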
# [3] = biological target: guinea pig Bradykinin Receptor B2 (BK2), BDKRB2 (gene 100135486) (UniProt O70526); assay: NVS_GPCR_gBK2: NovaScreen (NVS) G Protein-Coupled Receptor Assay for guinea pig Bradykinin Receptor B2 (BK2) (AID 2283292)
# Outline: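 Guinea pig ileum membrane preparation incubated 1 h with radioligand and test chemical; bound counts measured after filtration. Primary duplicate screening at 25 uM, then singleton concentration series with a 50 uM top dose; DMSO as baseline.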
# [4] = biological target: guinea pig Serotonin, 5-Hydroxytryptamine Receptor 4 (5HT4), HTR4 (gene 100135548) (UniProt O70528); assay: NVS_GPCR_g5HT4: NovaScreen (NVS) G Protein-Coupled Receptor Assay for guinea pig Serotonin, 5-Hydroxytryptamine Receptor 4 (5HT4) (AID 2283294)
# Outline: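 Compounds first screened in duplicate at 25 uM, actives followed up in concentration series. Binding measured as displacement of specific radioligand from guinea pig striatal membranes, 1 h, filter-based scintillation read-out versus DMSO baseline.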
# [5] = tested on: rabbit Platelet Activating Factor Receptor (PAF), gene 100354046; assay: NVS_GPCR_rabPAF: NovaScreen (NVS) G Protein-Coupled Receptor Assay for rabbit Platelet Activating Factor Receptor (PAF) (AID 2283287)
# Outline: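 Rabbit platelet membrane preparation; radioligand displacement read by filter-based scintillation counting 1 h after dosing, loss of signal versus DMSO. Primary screen in duplicate at 25 uM, actives followed up in concentration series.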
# [6] = biological target: rat Adrenergic Receptor, Alpha 2 (Adra2), Non-selective Binding, Adra2a (gene 25083) (UniProt P22909); assay: NVS_GPCR_rAdra2_NonSelective: NovaScreen (NVS) G Protein-Coupled Receptor Assay for rat Adrenergic Receptor, Alpha 2 (Adra2), Non-selective Binding (AID 2283299)
# Outline: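 Filter-based scintillation counting of radioligand binding to rat cortical membrane receptors, measured 1.25 hours post-dosing; loss of signal versus DMSO indicates displacement. Initial single-concentration duplicate at 25 uM, then concentration series.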
# [7] = biological target: human Neurokinin, NK2 Receptor, TACR2 (gene 6865) (UniProt P21452); assay: NVS_GPCR_hNK2: NovaScreen (NVS) G Protein-Coupled Receptor Assay for human Neurokinin, NK2 Receptor (AID 2283278);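 also: actives reduce bound radioligand signal relative to DMSO baseline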
# Outline: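 Test chemicals displace a radioligand from receptor prepared from CHO cells in a cell-free format, read after 4 hours by scintillation counting on filters. Screening starts at 25 uM in duplicate, and active chemicals then go to concentration series.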
# [8] = biological target: human Orphanin, Opioid Related Nociceptin Receptor 1 (ORL1), OPRL1 (gene 4987) (UniProt P41146); assay: NVS_GPCR_hORL1: NovaScreen (NVS) G Protein-Coupled Receptor Assay for human Orphanin, Opioid Related Nociceptin Receptor 1 (ORL1) (AID 2283283)
# Outline: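 Cell-free binding using HEK293-derived receptor protein: radioligand displacement measured by filter scintillation 1 hour after dosing. Primary testing at 25 uM in duplicate, followed by singleton concentration series up to 50 uM; DMSO served as negative control.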
# [9] = tested on: rat Adrenergic, Alpha 1B Receptor (Adra1B), gene 24173; assay: NVS_GPCR_rAdra1B: NovaScreen (NVS) G Protein-Coupled Receptor Assay for rat Adrenergic, Alpha 1B Receptor (Adra1B) (AID 2283297)
# Outline: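 Filter-binding radioligand competition on membranes from rat liver, read after 1 h by scintillation counting. Single-concentration duplicate screen at 25 uM, followed by concentration-response on actives, normalised to DMSO.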
# [10] = biological target: rat Adrenergic, Alpha 1, Non-selective Receptor (Adra1), Adra1a (gene 29412) (UniProt P43140); assay: NVS_GPCR_rAdra1_NonSelective: NovaScreen (NVS) G Protein-Coupled Receptor Assay for rat Adrenergic, Alpha 1, Non-selective Receptor (Adra1) (AID 2283289)
# Outline: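 Chemicals first screened in duplicate at 25 uM, then actives tested in concentration series up to 50 uM. Binding measured as displacement of radioligand from rat forebrain membrane receptors, 1 h, filtration with scintillation readout; DMSO baseline.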
# [11] = biological target: rat Adrenergic, Alpha 1A Receptor (Adra1A), Adra1a (gene 29412) (UniProt P43140); assay: NVS_GPCR_rAdra1A: NovaScreen (NVS) G Protein-Coupled Receptor Assay for rat Adrenergic, Alpha 1A Receptor (Adra1A) (AID 2283296)
# Outline: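 Filter radiodetection after 1 h competitive binding on CEC-pretreated rat cortical membranes. Duplicate single-point screening at 25 uM; active chemicals retested across concentration series.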
# [12] = biological target: human Opioid Receptor Delta 1 (Opiate D1), OPRD1 (gene 4985) (UniProt P41143); assay: NVS_GPCR_hOpiate_D1: NovaScreen (NVS) G Protein-Coupled Receptor Assay for human Opioid Receptor Delta 1 (Opiate D1) (AID 2283280)
# Outline: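 Membrane preparations from CHO cells bearing the human receptor were incubated 1 h with test chemical, and bound radioligand was counted after filtration. Actives from 25 uM duplicate screening were retested in concentration-response.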
# [13] = biological target: rat Serotonin, 5-Hydroxytryptamine Receptor (5HT), Non-Selective Binding, Htr1a (gene 24473) (UniProt P19327); assay: NVS_GPCR_r5HT_NonSelective: NovaScreen (NVS) G Protein-Coupled Receptor Assay for rat Serotonin, 5-Hydroxytryptamine Receptor (5HT), Non-Selective Binding (AID 2283295)
# Outline: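 Rat cortex membrane preparation incubated 1 h with radioligand and test chemical; bound radioactivity counted after filtration. Screening began in duplicate at 25 uM with concentration-series follow-up; fitting relative to DMSO.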
# Chain of guinea pig Serotonin, 5-Hydroxytryptamine Receptor 4 (5HT4), HTR4 (gene 100135548) (O70528 whole entry, looked up): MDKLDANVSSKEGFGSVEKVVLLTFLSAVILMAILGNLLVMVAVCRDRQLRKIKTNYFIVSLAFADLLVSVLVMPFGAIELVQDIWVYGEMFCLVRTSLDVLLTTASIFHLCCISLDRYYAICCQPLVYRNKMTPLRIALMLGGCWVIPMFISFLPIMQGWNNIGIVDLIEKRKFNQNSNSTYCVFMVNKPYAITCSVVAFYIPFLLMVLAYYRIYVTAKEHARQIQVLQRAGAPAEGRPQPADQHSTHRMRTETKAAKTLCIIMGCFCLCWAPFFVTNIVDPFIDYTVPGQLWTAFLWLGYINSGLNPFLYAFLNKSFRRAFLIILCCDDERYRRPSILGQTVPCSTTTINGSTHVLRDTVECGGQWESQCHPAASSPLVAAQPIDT
# Chain of human Thromboxane A2 Receptor (TXA2), TBXA2R (gene 6915) (P21731 whole entry, looked up): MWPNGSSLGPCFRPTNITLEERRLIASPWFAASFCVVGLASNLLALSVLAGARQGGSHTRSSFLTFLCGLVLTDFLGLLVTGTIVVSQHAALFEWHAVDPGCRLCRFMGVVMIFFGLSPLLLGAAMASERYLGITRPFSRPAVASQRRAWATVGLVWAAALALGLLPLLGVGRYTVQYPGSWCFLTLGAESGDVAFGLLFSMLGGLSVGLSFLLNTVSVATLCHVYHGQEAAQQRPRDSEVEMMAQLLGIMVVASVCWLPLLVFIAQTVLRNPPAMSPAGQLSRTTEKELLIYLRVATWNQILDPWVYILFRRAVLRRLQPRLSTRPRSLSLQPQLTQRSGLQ
# Chain of human Opioid Receptor Mu (Opiate Mu), OPRM1 (gene 4988) (P35372 whole entry, looked up): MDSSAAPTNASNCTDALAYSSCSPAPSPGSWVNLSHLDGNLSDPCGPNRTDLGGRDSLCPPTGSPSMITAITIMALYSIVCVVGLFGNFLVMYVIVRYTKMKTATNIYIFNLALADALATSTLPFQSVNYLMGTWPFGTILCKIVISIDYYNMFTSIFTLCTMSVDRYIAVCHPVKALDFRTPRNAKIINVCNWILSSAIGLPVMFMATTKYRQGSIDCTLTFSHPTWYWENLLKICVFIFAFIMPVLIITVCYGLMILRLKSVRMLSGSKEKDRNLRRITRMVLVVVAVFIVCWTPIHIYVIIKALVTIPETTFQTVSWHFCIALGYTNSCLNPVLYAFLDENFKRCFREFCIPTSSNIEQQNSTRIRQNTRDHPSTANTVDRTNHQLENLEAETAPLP
# Chain of human Neurokinin, NK2 Receptor, TACR2 (gene 6865) (P21452 whole entry, looked up): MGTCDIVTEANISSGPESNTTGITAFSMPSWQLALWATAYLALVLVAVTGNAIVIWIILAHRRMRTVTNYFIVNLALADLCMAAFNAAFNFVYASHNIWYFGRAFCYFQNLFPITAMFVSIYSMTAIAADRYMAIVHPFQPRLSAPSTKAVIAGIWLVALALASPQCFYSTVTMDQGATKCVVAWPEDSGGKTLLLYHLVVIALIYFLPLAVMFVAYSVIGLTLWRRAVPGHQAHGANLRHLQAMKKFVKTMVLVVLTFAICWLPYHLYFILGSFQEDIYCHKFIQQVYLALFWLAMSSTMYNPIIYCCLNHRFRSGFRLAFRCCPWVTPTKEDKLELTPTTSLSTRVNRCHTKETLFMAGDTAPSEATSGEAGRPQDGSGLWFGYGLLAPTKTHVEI
# Chain of rat Adrenergic Receptor, Alpha 2 (Adra2), Non-selective Binding, Adra2a (gene 25083) (P22909 whole entry, looked up): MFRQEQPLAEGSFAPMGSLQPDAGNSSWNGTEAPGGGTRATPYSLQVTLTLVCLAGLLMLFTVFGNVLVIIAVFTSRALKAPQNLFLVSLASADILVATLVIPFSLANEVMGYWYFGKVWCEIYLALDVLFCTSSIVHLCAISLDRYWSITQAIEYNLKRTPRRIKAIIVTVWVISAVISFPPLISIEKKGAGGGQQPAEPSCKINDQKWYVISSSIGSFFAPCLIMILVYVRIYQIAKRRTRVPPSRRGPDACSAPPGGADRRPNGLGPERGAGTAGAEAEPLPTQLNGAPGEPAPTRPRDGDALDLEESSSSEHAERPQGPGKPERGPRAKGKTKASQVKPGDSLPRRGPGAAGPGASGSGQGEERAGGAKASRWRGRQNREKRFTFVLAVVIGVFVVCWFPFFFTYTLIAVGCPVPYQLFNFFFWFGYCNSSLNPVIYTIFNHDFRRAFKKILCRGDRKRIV
# Chain of human Opioid Receptor Delta 1 (Opiate D1), OPRD1 (gene 4985) (P41143 whole entry, looked up): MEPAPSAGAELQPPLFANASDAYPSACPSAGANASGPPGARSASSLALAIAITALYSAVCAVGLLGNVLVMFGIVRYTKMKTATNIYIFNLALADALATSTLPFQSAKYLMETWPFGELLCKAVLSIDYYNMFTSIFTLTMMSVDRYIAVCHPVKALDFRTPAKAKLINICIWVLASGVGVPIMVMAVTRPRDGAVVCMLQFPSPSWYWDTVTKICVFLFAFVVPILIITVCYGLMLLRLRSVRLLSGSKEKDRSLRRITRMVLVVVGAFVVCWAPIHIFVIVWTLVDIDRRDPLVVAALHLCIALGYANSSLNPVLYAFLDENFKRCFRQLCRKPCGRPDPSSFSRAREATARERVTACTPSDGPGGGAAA
# Chain of rat Serotonin, 5-Hydroxytryptamine Receptor (5HT), Non-Selective Binding, Htr1a (gene 24473) (P19327 whole entry, looked up): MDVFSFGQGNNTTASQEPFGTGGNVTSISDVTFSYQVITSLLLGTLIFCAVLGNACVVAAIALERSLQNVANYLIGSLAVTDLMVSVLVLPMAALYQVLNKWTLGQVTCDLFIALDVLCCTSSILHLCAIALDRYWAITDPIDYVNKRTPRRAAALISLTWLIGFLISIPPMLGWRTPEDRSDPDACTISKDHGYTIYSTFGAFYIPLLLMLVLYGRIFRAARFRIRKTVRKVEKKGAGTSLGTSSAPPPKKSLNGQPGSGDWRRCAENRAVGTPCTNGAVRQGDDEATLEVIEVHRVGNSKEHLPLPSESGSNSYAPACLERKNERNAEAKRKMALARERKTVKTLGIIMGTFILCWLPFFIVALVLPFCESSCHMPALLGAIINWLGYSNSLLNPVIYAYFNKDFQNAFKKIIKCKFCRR
# Chain of rat Adrenergic, Alpha 1A Receptor (Adra1A), Adra1a (gene 29412) (P43140 whole entry, looked up): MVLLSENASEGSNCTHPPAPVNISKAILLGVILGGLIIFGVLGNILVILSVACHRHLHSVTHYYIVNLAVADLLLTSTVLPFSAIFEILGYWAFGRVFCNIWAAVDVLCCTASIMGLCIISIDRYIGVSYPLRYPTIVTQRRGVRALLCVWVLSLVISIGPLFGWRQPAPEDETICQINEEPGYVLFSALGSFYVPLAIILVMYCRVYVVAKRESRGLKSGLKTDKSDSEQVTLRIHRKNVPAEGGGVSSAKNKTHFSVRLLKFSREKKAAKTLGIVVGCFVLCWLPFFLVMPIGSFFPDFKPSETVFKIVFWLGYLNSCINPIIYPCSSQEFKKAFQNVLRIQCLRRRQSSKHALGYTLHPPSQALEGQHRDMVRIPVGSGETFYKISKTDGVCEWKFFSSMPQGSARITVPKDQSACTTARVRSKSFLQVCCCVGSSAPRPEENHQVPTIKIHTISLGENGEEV
# Chain of rat Adrenergic, Alpha 1, Non-selective Receptor (Adra1), Adra1a (gene 29412) (P43140 whole entry, looked up): as above
# Chain of human Orphanin, Opioid Related Nociceptin Receptor 1 (ORL1), OPRL1 (gene 4987) (P41146 whole entry, looked up): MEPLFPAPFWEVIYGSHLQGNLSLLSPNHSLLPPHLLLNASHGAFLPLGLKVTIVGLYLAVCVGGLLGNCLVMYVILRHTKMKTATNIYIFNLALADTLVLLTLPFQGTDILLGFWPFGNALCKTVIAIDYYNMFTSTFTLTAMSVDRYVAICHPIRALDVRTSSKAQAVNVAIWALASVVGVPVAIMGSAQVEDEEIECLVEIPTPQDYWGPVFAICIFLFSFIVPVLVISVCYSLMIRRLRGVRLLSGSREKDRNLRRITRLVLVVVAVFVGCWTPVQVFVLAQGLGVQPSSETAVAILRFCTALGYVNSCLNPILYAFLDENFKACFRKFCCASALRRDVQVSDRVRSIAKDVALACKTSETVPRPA
# Chain of guinea pig Bradykinin Receptor B2 (BK2), BDKRB2 (gene 100135486) (O70526 whole entry, looked up): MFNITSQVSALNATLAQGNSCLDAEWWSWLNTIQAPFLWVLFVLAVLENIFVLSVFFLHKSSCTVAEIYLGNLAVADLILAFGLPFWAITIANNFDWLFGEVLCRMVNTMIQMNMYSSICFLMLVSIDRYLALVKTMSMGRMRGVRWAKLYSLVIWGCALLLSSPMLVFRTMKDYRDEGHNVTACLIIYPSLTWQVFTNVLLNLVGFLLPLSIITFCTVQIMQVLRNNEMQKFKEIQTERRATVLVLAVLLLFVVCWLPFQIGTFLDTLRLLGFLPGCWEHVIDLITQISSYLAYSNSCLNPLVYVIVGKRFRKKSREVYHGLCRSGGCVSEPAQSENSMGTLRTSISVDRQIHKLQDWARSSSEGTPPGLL
smiles,measurement,setting,value
CCCCCCCC/C=C\CCCCCCCC(=O)OC[C@@H](O)[C@H]1OC[C@H](O)[C@H]1O,AC50,[1],25 µM (active)
same,outcome,[2],inactive
CNC(C)=O,outcome,[3],inactive
Cc1cccc(O)c1C,outcome,[1],inactive
CCCCCCCCCCCCCCO,outcome,[2],inactive
CCCCOC(=O)c1ccccc1,outcome,[1],inactive
same,outcome,[4],inactive
Cc1nccn1-c1ccc(Sc2cccc(C3(C(N)=O)CCOCC3)c2)cc1,AC50,[5],15.8 µM (active)
same,outcome,[4],inactive
same,AC50,[6],11.1 µM (active)
CCN(CC)C(=S)SSC(=S)N(CC)CC,AC50,[7],1.35 µM (active)
same,AC50,[8],14 µM (active)
same,outcome,[2],inactive
same,AC50,[4],19 µM (active)
same,outcome,[9],inactive
COc1cc(C(C)C)c2c(c1)S(=O)(=O)N(COc1cc(=O)n3cccc(OCCN4CCCCC4)c3n1)C2=O,AC50,[10],3.1 µM (active)
same,outcome,[2],inactive
same,AC50,[4],1.38 µM (active)
same,outcome,[11],inactive
same,AC50,[9],3.17 µM (active)
same,AC50,[6],4.16 µM (active)
Cc1ncc([C@@H](CCCCCCc2ccc3c(n2)NCCC3)CC(=O)O)cn1,outcome,[12],inactive
same,outcome,[13],inactive
OCc1c[nH]c2ccccc12,AC50,[7],19.7 µM (active)
same,outcome,[1],inactive
